# Source: the supplement of paper PMC11001985
# Compound: C#CCNC(=O)CCSSCCC(=O)NCCc1ccc(C=O)c(C=O)c1
# Experiment: lysine labeling ratio R10:1 (500 µM / 50 µM probe), SILAC-ABPP in living cells; higher = lower intrinsic lysine reactivity toward the probe, active = 2 or less
# Conditions: HeLa; probe concentrations 500 vs 50 µM
# Outline: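 An alkyne-tagged lysine probe with a disulfide linker labelled living HeLa cells in PBS at room temperature at either 50 µM or 500 µM, using SILAC light and heavy cells in forward and reverse label swaps. Lysates were mixed, clicked to biotin-azide, trypsin-digested, enriched on neutravidin, DTT-released, alkylated and measured by LC-MS/MS on a TIMS-TOF Pro. Each lysine's R is the filtered median high-probe/low-probe MS1 peptide ratio, combined as the median over forward and reverse replicates, with 20 as the upper limit.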
# UniProt Q15149, sequence (Q15149 whole entry): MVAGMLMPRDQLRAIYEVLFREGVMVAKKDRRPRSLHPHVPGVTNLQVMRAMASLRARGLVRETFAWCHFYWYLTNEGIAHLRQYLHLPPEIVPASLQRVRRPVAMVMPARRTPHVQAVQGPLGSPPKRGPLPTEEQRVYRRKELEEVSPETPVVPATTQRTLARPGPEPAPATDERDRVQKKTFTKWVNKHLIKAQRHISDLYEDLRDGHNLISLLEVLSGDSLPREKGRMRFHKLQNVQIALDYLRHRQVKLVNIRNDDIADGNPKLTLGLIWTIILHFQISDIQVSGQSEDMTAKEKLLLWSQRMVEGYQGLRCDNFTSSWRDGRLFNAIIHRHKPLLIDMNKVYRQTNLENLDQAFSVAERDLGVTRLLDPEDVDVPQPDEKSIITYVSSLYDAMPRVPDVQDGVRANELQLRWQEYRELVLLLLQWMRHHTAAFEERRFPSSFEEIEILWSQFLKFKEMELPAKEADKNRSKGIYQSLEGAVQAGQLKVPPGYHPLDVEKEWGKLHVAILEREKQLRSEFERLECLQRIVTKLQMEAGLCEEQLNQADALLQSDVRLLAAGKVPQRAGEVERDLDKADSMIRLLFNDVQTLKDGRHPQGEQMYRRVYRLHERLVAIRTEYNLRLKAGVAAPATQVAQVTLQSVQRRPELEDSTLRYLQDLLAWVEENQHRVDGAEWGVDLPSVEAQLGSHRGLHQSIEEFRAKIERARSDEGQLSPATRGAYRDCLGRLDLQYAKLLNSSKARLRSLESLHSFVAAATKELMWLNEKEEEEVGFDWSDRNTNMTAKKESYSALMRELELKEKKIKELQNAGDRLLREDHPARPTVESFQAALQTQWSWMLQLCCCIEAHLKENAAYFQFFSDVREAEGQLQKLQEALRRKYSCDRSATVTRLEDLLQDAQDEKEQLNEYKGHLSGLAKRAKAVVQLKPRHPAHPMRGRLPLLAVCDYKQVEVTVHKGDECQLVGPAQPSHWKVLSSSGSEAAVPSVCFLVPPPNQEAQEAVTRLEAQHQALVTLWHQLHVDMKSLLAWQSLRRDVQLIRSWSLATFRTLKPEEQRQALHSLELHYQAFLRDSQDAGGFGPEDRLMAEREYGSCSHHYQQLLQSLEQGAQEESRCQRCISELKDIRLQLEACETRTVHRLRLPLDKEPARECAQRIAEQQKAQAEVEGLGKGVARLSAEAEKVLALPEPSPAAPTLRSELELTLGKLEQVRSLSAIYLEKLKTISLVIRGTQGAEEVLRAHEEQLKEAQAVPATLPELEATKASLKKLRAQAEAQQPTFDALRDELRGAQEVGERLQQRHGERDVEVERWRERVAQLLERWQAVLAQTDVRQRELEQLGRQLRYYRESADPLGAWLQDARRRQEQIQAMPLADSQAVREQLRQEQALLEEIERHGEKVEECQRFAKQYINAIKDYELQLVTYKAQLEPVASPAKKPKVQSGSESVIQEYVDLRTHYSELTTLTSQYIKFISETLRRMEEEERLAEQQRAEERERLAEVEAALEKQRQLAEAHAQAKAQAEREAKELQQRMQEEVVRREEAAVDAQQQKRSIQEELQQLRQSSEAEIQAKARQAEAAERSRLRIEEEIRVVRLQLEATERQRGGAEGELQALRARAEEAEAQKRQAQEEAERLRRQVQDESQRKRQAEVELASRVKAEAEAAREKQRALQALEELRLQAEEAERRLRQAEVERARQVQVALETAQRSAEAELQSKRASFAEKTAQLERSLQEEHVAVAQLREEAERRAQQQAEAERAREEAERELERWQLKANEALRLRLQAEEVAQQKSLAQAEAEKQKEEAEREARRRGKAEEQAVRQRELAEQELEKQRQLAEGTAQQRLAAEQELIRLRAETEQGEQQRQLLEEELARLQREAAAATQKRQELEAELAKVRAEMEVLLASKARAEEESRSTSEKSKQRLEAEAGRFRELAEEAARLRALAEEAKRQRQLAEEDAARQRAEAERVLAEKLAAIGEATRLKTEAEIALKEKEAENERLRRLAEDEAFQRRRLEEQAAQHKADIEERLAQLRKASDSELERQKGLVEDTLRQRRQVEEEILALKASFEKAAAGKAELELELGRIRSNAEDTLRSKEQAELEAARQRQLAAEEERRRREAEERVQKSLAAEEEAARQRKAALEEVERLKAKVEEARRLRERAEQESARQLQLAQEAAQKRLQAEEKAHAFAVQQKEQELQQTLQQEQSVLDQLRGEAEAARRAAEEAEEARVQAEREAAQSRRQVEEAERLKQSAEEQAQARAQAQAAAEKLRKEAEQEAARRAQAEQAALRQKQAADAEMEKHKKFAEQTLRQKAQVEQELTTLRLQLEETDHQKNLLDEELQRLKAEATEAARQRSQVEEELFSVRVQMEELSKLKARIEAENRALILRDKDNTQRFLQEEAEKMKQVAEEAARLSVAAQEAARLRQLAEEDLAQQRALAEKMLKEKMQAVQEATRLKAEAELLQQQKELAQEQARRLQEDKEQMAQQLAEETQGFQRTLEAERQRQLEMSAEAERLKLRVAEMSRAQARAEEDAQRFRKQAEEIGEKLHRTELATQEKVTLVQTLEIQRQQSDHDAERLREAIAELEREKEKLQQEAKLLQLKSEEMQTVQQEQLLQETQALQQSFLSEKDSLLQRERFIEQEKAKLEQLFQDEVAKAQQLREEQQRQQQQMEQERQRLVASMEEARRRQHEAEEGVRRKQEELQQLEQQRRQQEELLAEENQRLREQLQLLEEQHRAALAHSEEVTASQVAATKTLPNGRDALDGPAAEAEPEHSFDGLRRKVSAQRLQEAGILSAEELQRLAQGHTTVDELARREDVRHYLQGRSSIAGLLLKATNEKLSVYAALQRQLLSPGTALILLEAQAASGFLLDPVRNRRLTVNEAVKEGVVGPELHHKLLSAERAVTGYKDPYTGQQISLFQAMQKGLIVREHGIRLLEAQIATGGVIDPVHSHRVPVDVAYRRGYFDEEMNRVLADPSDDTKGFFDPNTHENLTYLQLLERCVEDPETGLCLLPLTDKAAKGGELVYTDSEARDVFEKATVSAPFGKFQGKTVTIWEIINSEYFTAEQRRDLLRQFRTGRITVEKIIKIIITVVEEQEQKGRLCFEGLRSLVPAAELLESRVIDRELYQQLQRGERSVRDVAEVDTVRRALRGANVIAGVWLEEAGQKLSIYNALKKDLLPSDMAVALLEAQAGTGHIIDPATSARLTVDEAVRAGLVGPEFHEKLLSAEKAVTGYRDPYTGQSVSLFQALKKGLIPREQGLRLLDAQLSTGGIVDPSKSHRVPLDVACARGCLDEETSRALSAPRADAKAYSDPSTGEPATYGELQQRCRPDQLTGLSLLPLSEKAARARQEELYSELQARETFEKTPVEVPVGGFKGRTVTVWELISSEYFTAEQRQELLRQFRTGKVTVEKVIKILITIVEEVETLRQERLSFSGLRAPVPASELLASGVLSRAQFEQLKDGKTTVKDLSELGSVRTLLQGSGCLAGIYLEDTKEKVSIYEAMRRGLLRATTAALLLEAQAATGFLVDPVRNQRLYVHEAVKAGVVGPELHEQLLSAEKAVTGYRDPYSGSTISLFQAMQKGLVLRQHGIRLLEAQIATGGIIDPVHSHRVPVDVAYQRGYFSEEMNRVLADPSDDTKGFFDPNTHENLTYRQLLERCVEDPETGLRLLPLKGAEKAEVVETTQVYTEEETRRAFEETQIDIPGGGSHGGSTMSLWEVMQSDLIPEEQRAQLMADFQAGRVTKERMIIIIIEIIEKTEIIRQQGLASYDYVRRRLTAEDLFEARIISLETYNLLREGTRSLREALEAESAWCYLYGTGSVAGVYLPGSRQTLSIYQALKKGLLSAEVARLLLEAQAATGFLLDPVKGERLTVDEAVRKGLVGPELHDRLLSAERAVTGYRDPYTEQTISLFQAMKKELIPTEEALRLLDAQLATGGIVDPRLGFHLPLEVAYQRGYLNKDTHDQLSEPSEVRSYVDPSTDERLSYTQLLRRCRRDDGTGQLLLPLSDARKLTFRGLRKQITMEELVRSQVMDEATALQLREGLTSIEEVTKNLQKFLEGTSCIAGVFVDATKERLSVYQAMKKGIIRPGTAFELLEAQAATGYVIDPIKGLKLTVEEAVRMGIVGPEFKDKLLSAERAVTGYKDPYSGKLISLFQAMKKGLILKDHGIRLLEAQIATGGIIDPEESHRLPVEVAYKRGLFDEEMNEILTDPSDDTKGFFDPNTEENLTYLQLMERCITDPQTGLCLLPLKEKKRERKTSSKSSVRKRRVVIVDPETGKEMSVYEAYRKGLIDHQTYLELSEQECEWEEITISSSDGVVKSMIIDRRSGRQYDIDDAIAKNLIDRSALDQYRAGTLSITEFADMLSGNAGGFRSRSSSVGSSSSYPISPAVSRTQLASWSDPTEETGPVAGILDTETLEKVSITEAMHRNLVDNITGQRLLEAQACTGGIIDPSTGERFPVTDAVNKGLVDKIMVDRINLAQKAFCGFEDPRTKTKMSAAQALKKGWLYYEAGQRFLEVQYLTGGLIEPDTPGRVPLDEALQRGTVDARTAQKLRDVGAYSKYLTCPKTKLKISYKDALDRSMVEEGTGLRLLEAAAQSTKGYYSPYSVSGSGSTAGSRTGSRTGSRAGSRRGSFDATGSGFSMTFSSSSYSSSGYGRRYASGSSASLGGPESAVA
# UniProt P07737, sequence (P07737 whole entry): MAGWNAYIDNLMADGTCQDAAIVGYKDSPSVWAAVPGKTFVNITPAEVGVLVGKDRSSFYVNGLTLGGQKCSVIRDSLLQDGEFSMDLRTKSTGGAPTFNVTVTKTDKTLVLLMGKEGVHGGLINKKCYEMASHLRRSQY
# UniProt O14495, sequence (O14495 whole entry): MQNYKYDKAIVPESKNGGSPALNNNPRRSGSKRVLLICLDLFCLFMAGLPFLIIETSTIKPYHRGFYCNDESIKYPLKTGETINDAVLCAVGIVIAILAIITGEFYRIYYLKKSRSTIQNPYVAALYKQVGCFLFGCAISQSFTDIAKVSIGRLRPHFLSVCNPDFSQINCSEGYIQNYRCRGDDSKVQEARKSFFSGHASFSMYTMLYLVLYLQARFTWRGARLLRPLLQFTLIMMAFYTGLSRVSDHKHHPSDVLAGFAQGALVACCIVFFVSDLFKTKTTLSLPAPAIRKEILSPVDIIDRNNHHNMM
row,Target,lysine labeling ratio R10:1
1,UniProt P62913 (lysine site: K159),2.96 (inactive)
2,FASN (lysine site: K1927) (UniProt P49327),1.05 (active)
3,PLPP3 (lysine site: K187) (UniProt O14495),2.06 (inactive)
4,HSPD1 (lysine site: K301) (UniProt P10809),2.58 (inactive)
5,FZD5 (lysine site: K113) (UniProt Q13467),1.57 (active)
6,UniProt Q15149 (lysine site: K1923),1.36 (active)
7,PFN1 (lysine site: K70) (UniProt P07737),2.2 (inactive)
8,UniProt Q15149 (lysine site: K1528),1.47 (active)
9,UniProt P05787 (lysine site: K472),2.67 (inactive)
10,TSPAN6 (lysine site: K146) (UniProt O43657),1.28 (active)
11,RPS19 (lysine site: K122) (UniProt P39019),4.72 (inactive)
12,FOLR1 (lysine site: K44) (UniProt P15328),1.8 (active)
13,ANXA1 (lysine site: K166) (UniProt P04083),1.32 (active)
14,ANPEP (lysine site: K379) (UniProt P15144),0.5 (active)
15,FLNA (lysine site: K876) (UniProt P21333),4.23 (inactive)
16,PDCD6IP (lysine site: K374) (UniProt Q8WUM4),5.72 (inactive)
17,FAT4 (lysine site: K2221) (UniProt Q6V0I7),4.75 (inactive)
